Laboratory results published in the supplement of paper PMC6555819.

What follows are sequences tested on RARg:RXRa (NR concentration 270 nM, RXRa partner concentration 90 nM) (assay: PBM binding z-score (relative to random genomic background probes); higher = stronger binding; sequences stand for … in GC…GCGATTGACAGCGTAGAATGAAGG).
In short: (§1)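 Ligand-free nuclear receptor dimers were applied to custom Agilent 4×180K protein-binding microarrays whose double-stranded probes carried direct-repeat seeds, single-nucleotide variants, half-site ablations and random human genomic background sequences in 34-nt variable regions. Incubation lasted 1 h. Binding z-scores were computed against the random background probes from regression-normalized fluorescence.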

| Sequence | PBM binding z-score |
| --- | --- |
| TGTCAAAGTTCAAAGGTAAAGTAAGTATCCACAC | 6.33 |
| CGAACTAGCTCAGAACAGGACAGTGAAGGATGAT | -0.313 |
| GATACAGGGTCAGCTAGAGGCAAGAGTATGGAAA | 4.72 |
| GGAACGAGGGCATTCGAGTTAATAGCATGGCGAT | 1.33 |
| TGTGCTAGGTCAACGATGGTCAGCTAATCTGCTA | 3.88 |
| ATACCAAGGTGATCGTGAGGTGGTTGATACTAAC | 0.588 |
| CCTTACGGGTCACGAGGTTATAACACGACGAGCG | 6.07 |
| CCTAGCAGGCCAATCTCGGTCACTCAAGGCTTGA | 0.504 |
| ACTAGCACGCCAAGTTTGGGTCACTCAAACAAAG | 0.693 |
| TCATAAAGGTAAATGCTAGGTGAAAGTCCGATCT | 1.03 |
| CGAACGAGGGCATGAGTAGATAGCAAATGCCGAT | 1.22 |
| TCCTATAGGTAAACAGGTGAAAGTCCGTAAGTTA | 0.269 |
| CCTATTAGTTGACCATAAGGGCAACGGAAGCTCG | 1.29 |
| TAGCCTACGTCATGGGCCAGTATACCACGCGAAC | -0.29 |
| TCTGCTAGGTCAACTATGGTCAGCTAATCTGCTA | 4.26 |
| TCTTGTAGATCACTAGAGGTTAAGAAAGTGCGCT | 0.919 |
| TCTAGTTGGTCAAAGGTCACAGACTCGAAATGCG | 7.34 |
| CGACCTAGGTCAGAACAGGACAGTGAAGGATGAT | 3.3 |
| CCGGCTGGGGCATAAGGTTACCATAAGCCAGCCC | 1.83 |
| CCTACTGGGCCAAAGGTTATTGATTCCAATGCTC | 2.07 |

| Sequence | PBM binding z-score |
| --- | --- |
| TAGCCTAGGTCATTCTGGGGCCAGTATAGAAAGC | 4.85 |
| GCGAATGGGGCATCAGCAGGTTACCATAACTTAA | 0.664 |
| CCCGAAAGGTCGTGCTCAGGTGAGTATACCAAAC | 5.06 |
| ACTTACGGGTCAACGAGGTTGTAGCACGCGTATA | 5.34 |
| ATCTCCAGGTAAAAGTTCAGTGAATCCCGAGGAT | 2.14 |
| TGAATGAGGTTAAAGACCAGGGAACGTGGCGTCG | 1.91 |
| GCTAGCAGGCCATTTGGCTCACTCAATGACGGGC | -0.42 |
| TCATATCGGTAAATGCTAGGTGAAAGTCCGATCT | -0.0615 |
| AATACAGGGTCATCGTAGGACAGAGTACGCACAG | 5.62 |
| CCTACTGGGCCATTCAGAGGTCATTCATCATATG | 4.47 |
| GTACCAAGGTGAATAGGTGGTTGATGAGTAGGCG | 0.652 |
| GCTCGGAGGACAAGTTCAGAGCTTTGTCCGTAGA | 0.89 |
| TGTCAAAGTTCAAAGGTAACGTAGGTATCCACAC | 6.19 |
| GATACAGTGTCAGCTAGAGGCCAGAGTATGGAAA | 2.09 |
| GATACAGGGTCTGCTAGAGGCCAGAGTATGGAAA | 0.857 |
| TTACCAAGGTGAGCTGAGGCCGTTGATCCAACTC | -0.177 |
| ACTATTAGTTGAGACGAGGGCAACCGATAGGTTG | 0.833 |
| TCTTGTAGATGAAGCAGGTTAAGAAAGCCTGAGT | -0.0639 |
| AGTCAAAGTTCATGTAGGTAACGTAAGATATGCT | 5.31 |

These sequences were tested on RARg homodimer (NR concentration 270 nM) in the same assay as above.
In short: as §1

| Sequence | PBM binding z-score |
| --- | --- |
| TGTCAAAGTTCAAAGGTAAAGTAAGTATCCACAC | 6.06 |
| CGAACTAGCTCAGAACAGGACAGTGAAGGATGAT | 0.137 |
| GATACAGGGTCAGCTAGAGGCAAGAGTATGGAAA | 4.64 |
| GGAACGAGGGCATTCGAGTTAATAGCATGGCGAT | 1.59 |
| TGTGCTAGGTCAACGATGGTCAGCTAATCTGCTA | 5.19 |
| ATACCAAGGTGATCGTGAGGTGGTTGATACTAAC | 0.258 |
| CCTTACGGGTCACGAGGTTATAACACGACGAGCG | 5.32 |
| CCTAGCAGGCCAATCTCGGTCACTCAAGGCTTGA | 1.24 |
| ACTAGCACGCCAAGTTTGGGTCACTCAAACAAAG | 0.804 |
| TCATAAAGGTAAATGCTAGGTGAAAGTCCGATCT | 0.541 |
| CGAACGAGGGCATGAGTAGATAGCAAATGCCGAT | 1.57 |
| TCCTATAGGTAAACAGGTGAAAGTCCGTAAGTTA | 0.132 |
| CCTATTAGTTGACCATAAGGGCAACGGAAGCTCG | 0.865 |
| TAGCCTACGTCATGGGCCAGTATACCACGCGAAC | -0.1 |
| TCTGCTAGGTCAACTATGGTCAGCTAATCTGCTA | 5.22 |
| TCTTGTAGATCACTAGAGGTTAAGAAAGTGCGCT | 0.66 |
| TCTAGTTGGTCAAAGGTCACAGACTCGAAATGCG | 6.39 |
| CGACCTAGGTCAGAACAGGACAGTGAAGGATGAT | 4.04 |
| CCGGCTGGGGCATAAGGTTACCATAAGCCAGCCC | 1.05 |
| CCTACTGGGCCAAAGGTTATTGATTCCAATGCTC | 0.739 |

| Sequence | PBM binding z-score |
| --- | --- |
| TAGCCTAGGTCATTCTGGGGCCAGTATAGAAAGC | 3.81 |
| GCGAATGGGGCATCAGCAGGTTACCATAACTTAA | 0.351 |
| CCCGAAAGGTCGTGCTCAGGTGAGTATACCAAAC | 4.02 |
| ACTTACGGGTCAACGAGGTTGTAGCACGCGTATA | 4.57 |
| ATCTCCAGGTAAAAGTTCAGTGAATCCCGAGGAT | 2.33 |
| TGAATGAGGTTAAAGACCAGGGAACGTGGCGTCG | 0.92 |
| GCTAGCAGGCCATTTGGCTCACTCAATGACGGGC | -0.0728 |
| TCATATCGGTAAATGCTAGGTGAAAGTCCGATCT | 0.173 |
| AATACAGGGTCATCGTAGGACAGAGTACGCACAG | 5.18 |
| CCTACTGGGCCATTCAGAGGTCATTCATCATATG | 2.94 |
| GTACCAAGGTGAATAGGTGGTTGATGAGTAGGCG | 0.628 |
| GCTCGGAGGACAAGTTCAGAGCTTTGTCCGTAGA | 1.25 |
| TGTCAAAGTTCAAAGGTAACGTAGGTATCCACAC | 6.01 |
| GATACAGTGTCAGCTAGAGGCCAGAGTATGGAAA | 0.824 |
| GATACAGGGTCTGCTAGAGGCCAGAGTATGGAAA | 0.279 |
| TTACCAAGGTGAGCTGAGGCCGTTGATCCAACTC | -0.0104 |
| ACTATTAGTTGAGACGAGGGCAACCGATAGGTTG | 0.861 |
| TCTTGTAGATGAAGCAGGTTAAGAAAGCCTGAGT | -0.213 |
| AGTCAAAGTTCATGTAGGTAACGTAAGATATGCT | 5.84 |
